Sampled rows, rich in hits. Any-hit rate of the full collection: about 1.8%.
GC-A act: GC-A stimulated cGMP production enhancers – HEK293 GC-A cells, cGMP TR-FRET, EC30 ANP, primary screen; AID 1671463, 2021; 370,000 tested, 0.14% active; Atrial natriuretic peptide receptor 1 (Homo sapiens), P16066; 0% at EC30 ANP, 100% saturating ANP; activation, % at 10 µM; in the data active means activation above about 40%
GC-B act: human GC-B receptor activators, primary screen, HEK293 GC-B cells, cGMP TR-FRET, EC30 CNP | Atrial natriuretic peptide receptor 2 (Homo sapiens), P20594 | 0% at EC30 CNP, 100% saturating CNP | activation, % at 10 µM | 370,000 tested, 0.11% active;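 active means activation at 10 µM reaching about 35% in either raw or pattern-adjusted values, limit read from the data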
bovine MsrA act: bovine MsrA enzyme activators, primary screen, biochemical, absorbance, HTS; purified bovine MsrA, absorbance read-out; AID 602163, 2012; activation, % at 10.6 µM; 360,000 tested, 0.3% active; in the data active means activation above about 7.5%;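 further: 0% = vehicle and 100% = reference activator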
MsrA inhibitor: bovine MsrA enzyme inhibitors, primary screen, biochemical, absorbance, HTS; Methionine sulfoxide reductase A (Bos taurus); purified bovine MsrA, absorbance read-out; inhibition, % at 15.5 µM; 360,000 tested, 0.75% active; AID 651718, 2012;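 further: 0% = vehicle wells with enzyme and 100% = reference inhibitor wells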
HTR2A ag: mouse Htr2a agonists via beta-arrestin recruitment, primary screen, cell-based, luminescence; 5-hydroxytryptamine receptor 2A (Mus musculus), P35363; CHO-K1 mHTR2A beta-arrestin complementation; percent of 30 µM serotonin response; activation, % at 7.6 µM; 360,000 tested, 0.66% active; AID 624169, 2012;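 active means activation above a run cutoff, the mean activation of all tested compounds plus 3 SD, cut at about 14% in these data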;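 further: 0% = plate median of compound wells and 100% = 30 µM serotonin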
MsrA conf: bovine MsrA inhibitors, retest, confirmation, biochemical, absorbance, HTS | purified bovine MsrA, absorbance read-out | AID 651822, 2012 | shares compounds with MsrA inhibitor | inhibition, % at 15.5 µM | 2,300 tested, 41% active;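 further: coupled to thioredoxin reductase with NADPH and selenocystamine and DMSO as substrate; 0% = vehicle only and 100% = full effect of reference inhibitor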
Active calls of the source: *; . = no result given. Unless noted, no stated cut-off is given here; in the data, active means inhibition above about 4.5%; inactive means the rest.

SMILES	GC-A act	GC-B act	bovine MsrA act	MsrA inhibitor	HTR2A ag	MsrA conf
COc1ccc(C2CCC3(CCC(=O)N3CCOC(=O)NCc3ccc(Cl)cc3)CC2)cc1 (stereo not given)	-32	-25	.	.	.	.
CCc1nnc(NC(=O)c2ccncc2)s1	0	4	-2	5.6*	7	0
CCOC(=O)[C@@]12CN(C(=O)OC(C)(C)C)CC=C1N(Cc1ccc(OC)cc1)C(=O)[C@H]2CC(=O)NCc1ccccc1	-5	-10	.	.	.	.
C/C(=N\Nc1nc(C)cc(C)n1)c1ccc(C)o1	2	6	0	2	-4	.
CCN(CC)C(=O)c1sc2nc(Cc3ccccc3)[nH]c(=O)c2c1C	1	0	-10	1	3	.
CCN(CC)c1ccc(C(=O)c2ccccc2C(=O)O)c(O)c1	1	5	-4	4.7*	-1	4.8*
COc1cccc(C2=CC(c3cccc(OC)c3OC)n3nnnc3N2)c1 (stereo not given)	7	0	-8	14*	-3	9.3*
O=C(CSc1nnc(SCc2cccc3ccccc23)s1)Nc1ccc(S(=O)(=O)Nc2nccs2)cc1	-5	-2	.	.	.	.
O=C(Nc1ccc(C(O)(C(F)(F)F)C(F)(F)F)cc1)c1ccc(Cl)cc1	-1	1	.	.	.	.
COc1cc(/C=N/NC(=S)Nc2cccc(C(=O)O)c2)ccc1O	-1	0	-6	5.1*	5	5.6*
COc1ccccc1N(C)S(=O)(=O)c1ccc(C(=O)Nc2ncc(C)s2)cc1	-4	1	-1	0	-17	.
COC(=O)C1=C(C(=O)OC)SC2(S1)C(C(=O)OC)=C(C(=O)OC)SC1=C2c2cc(C)ccc2NC1(C)C	-10	-16	-11	6.1*	3	3
Oc1ccccc1C1=Nc2ccccc2N=C(c2ccco2)C1	-6	4	-4	4.7*	-6	2
Cc1cc(OC(C)C)c2c(-c3ccccc3)cc(=O)oc2c1	-2	-1	-6	26*	-4	22*
COc1cc(/C=C(\C#N)C(=O)NCC2CCCO2)ccc1OCC(=O)O (stereo not given)	-1	1	-6	5.5*	1	4
CNC(=S)N/N=C/c1ccc(-c2cccc(C(=O)O)c2)o1	2	6	-8	4.9*	3	6.2*
C#CCNC(=O)C[C@H]1C[C@@]2(C(=O)OC)C(=C[C@H](C3CCCC3)O[C@@H]2C)N(Cc2cccc3ccccc23)C1=O	-19	-21	.	.	.	.
COc1ccc2nc(NC(=O)c3ccco3)sc2c1	4	-2	-2	4.7*	-5	3
C=CCN1C(=O)[C@@H](CC(=O)N2CCC(c3ccccc3)CC2)[C@]2(C(=O)OC)CCCCC=C12	3	3	.	.	.	.
COc1ccc(-n2c(SCC(=O)NCc3ccco3)nc3sc4c(c3c2=O)CCN(C)C4)cc1	8	1	-5	3	5	.
C[C@](N)(Cc1ccc(O)c(O)c1)C(=O)O	0	-1	-4	0	3	.
CCC(NC(=O)c1cccc2c1C(=O)N(Cc1cccnc1)C2)c1ccccc1 (stereo not given)	5	11	.	.	.	.
CCn1c(=O)n(CC(=O)N2CCCN(Cc3ccccc3)CC2)c(=O)c2ccccc21	1	-5	.	.	.	.
N#C/C(=C/c1ccc(Br)o1)C(N)=O	-4	-1	-4	4.7*	1	5.5*
C[C@@H](NC(=O)c1coc(=O)c(Br)c1)c1ccccc1	4	-6	-3	4.8*	2	4.8*
SMILES	GC-A act	GC-B act	bovine MsrA act	MsrA inhibitor	HTR2A ag	MsrA conf
O=C(/C=C\c1ccc(-c2ccccc2)o1)c1ccccc1	-1	-4	-16	1	1	.
C/C(=N\Nc1ccc(Cl)c(C(=O)O)c1)c1cccs1	-1	-3	0	2	-3	.
O=C(COc1c(Cl)cc(Cl)cc1Cl)N/N=C/c1ccc[nH]1	2	-9	.	.	.	.
COc1cc(/C=N/NC(=O)c2cc(-c3ccco3)nc3ccccc23)cc(OC)c1O	-7	-4	-7	4.7*	1	3
O=c1[nH]ncc(N/N=C\c2cccs2)c1Cl	-4	4	-2	9.1*	-2	6.2*
CC1CC(=O)C2=C(C1)Nc1ccccc1N(C(=O)COc1ccccc1)C2c1ccco1 (stereo not given)	-12	-6	-8	3	10	.
O=C(O)c1ccc(/C=C/C(=O)c2ccc3c(c2)OCCCO3)cc1	3	0	-5	6.5*	-5	2
CC(=O)c1cnc(N(C)C)s1	0	-2	-3	6.5*	0	4
Cc1cc([N+](=O)[O-])ccc1Nc1nc2ccccc2n2cnnc12	-8	-6	5	6.4*	-1	8.3*
CC(CCN1CCC(C(O)(c2ccccc2)c2ccccc2)CC1)Oc1ccc(C#N)cc1F (stereo not given)	-20	-21	.	.	.	.
CCN(CC)C1=CC(=[N+]2CCCC2)CC(C)(C)C1	5	0	-7	5.7*	-1	4
S=C1NC2(CCCC2)Nc2ccccc21	-1	3	-15	9.1*	10	8.7*
CCOc1cc(/C=N/NC(=O)c2ccc(NC(=O)C3CC3)cc2)ccc1O	0	-5	-6	5.3*	-2	4
CCOC(=O)/C(C#N)=C1/C=CNC(=O)N1	0	1	-10	4.7*	-4	3
CC(=O)c1cc(-c2ccc(Oc3ccccc3)cc2)c(=O)n2c1CCC2	5	-12	.	.	.	.
O=C(NCCN1C(=O)S/C(=C\c2ccccc2F)C1=O)C1=COCCO1	-2	-3	-5	4.8*	-3	2
O=C(/C=C/c1c(Cl)nc2ccccn12)N1CCCCC1	0	-2	-4	7.8*	3	4
COc1ccc(/C=N/NC(=S)SC)cc1OC	15	15	-4	6.2*	-6	4
CC1(C)CCCN(C(=O)c2coc(=O)c(Br)c2)C1	-1	3	1	4.9*	2	2
O=C(N/N=C/c1cn(-c2cccs2)nc1-c1ccccc1)c1ccccc1O	4	-1	-6	5.5*	-3	2
O=C1NCCN(Cc2c(F)cccc2Cl)C1CC(=O)N1CCCCO1 (stereo not given)	-1	0	-15	0	3	.
Cc1ccccc1S(=O)(=O)N1[C@@H](c2ccccc2)C(C(=O)O)=CC[C@H]1c1ccc(Cl)cc1	-1	3	-3	1	3	.
CCOC(=O)CSC1=NC(=O)/C(=C\c2ccc(Cl)cc2)S1	32	7	3	5.2*	3	3
COc1cc(-c2ccc3c(=O)c4ccccc4sc3c2)cc(OC)c1OC	3	-3	-7	-1	-4	.
COC(=O)C1CN(C2CCCC2)CCS(=O)(=O)N1Cc1cn(Cc2ccc(OC)cc2)nn1 (stereo not given)	2	7	.	.	.	.

Compound activity (PubChem)
